Reference: PubChem BioAssay (NCATS)
Values joined by “and” are separate entries in the source; they are usually repeats but may differ in a detail not shown here. Equal values may be shown once. Inconclusive results are not listed. Active and inactive are the calls of the source. Unless noted, calls follow the shape of the dose curve; as a rule, active = well fitted curve in the direction sought with a large enough effect; inconclusive = small, poorly fitted or top-dose-only effect, or another doubt; inactive = no such curve, though single readings can be large; an effect the other way counts as inactive or inconclusive.

Experiments:
[1] = tested on: Zika virus NS2B-NS3 protease; test: Primary screen GU AMC qHTS for Zika virus inhibitors (AID 1347154);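 also: 0% = no-inhibitor control and -100% = no-enzyme control; nearly all actives have a fitted effect of over 70% in size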
Procedure, shortened: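 Unlinked Zika NS2B hydrophilic domain/NS3 protease domain noncovalent complex (25 nM final) in 10 mM Tris-HCl pH 8.0, 0.01% Tween 20, with AMC peptide substrate. Fluorescence (ex 340, em 450 nm) change over 15 min, room temperature; percent inhibition fitted to 4-parameter Hill equation.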

[2] = Primary qHTS for small molecule stabilizers of the endoplasmic reticulum resident proteome: Secreted ER Calcium Modulated Protein (SERCaMP) assay (AID 1508630); also: % is scaled to controls: 0 for no effect and ±100 for the full control effect
Procedure, shortened: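 The SH-SY5Y reporter protocol was run at 3 concentrations up to 38.3 uM (primary) or 11 concentrations (follow-up): 16 h compound, 100 nM thapsigargin for 4 h, then extracellular luciferase luminescence.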

[3] = molecular target: Cytochrome P450 2D6 (Homo sapiens) (UniProt P10635); test: Cytochrome P450 family 2 subfamily D member 6 (CYP2D6) small molecule antagonists: luciferase biochemical (cell-free) qHTS assay (AID 1645840; active = well fitted curve in the direction sought with a large enough effect in the repeat runs; an effect the other way counts as inactive or inconclusive; also: % is scaled to controls: 0 for no effect and ±100 for the full control effect; nearly all actives have a fitted effect of over 55% in size)
Sequence of Cytochrome P450 2D6 (Homo sapiens) (P10635 whole entry, looked up): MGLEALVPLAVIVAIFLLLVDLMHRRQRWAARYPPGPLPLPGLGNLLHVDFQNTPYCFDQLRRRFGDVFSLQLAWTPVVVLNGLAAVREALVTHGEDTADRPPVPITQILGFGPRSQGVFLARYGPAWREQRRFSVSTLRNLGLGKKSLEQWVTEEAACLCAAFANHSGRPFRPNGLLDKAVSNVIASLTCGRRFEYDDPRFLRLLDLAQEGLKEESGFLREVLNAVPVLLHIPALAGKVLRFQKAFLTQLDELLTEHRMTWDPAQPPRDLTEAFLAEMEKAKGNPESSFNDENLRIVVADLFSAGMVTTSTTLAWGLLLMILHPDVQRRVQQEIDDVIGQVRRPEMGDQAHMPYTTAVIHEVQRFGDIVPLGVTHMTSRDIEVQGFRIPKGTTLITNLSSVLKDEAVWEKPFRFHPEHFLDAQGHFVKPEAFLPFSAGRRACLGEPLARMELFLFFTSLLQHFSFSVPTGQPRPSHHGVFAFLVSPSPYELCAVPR
Procedure, shortened: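 P450-Glo CYP2D6 system: proluciferin substrate converted by enzyme to luciferin, read by luminescence proportional to activity. Enzyme-substrate mix with compound 10 min at room temperature, then NADPH regeneration 1 h before detection reagent.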

[4] = molecular target: Cytochrome P450 2C9 (Homo sapiens) (UniProt P11712); test: Cytochrome P450 family 2 subfamily C member 9 (CYP2C9) small molecule antagonists: luciferase biochemical (cell-free) qHTS assay (AID 1645842; active = well fitted curve in the direction sought with a large enough effect in the repeat runs; an effect the other way counts as inactive or inconclusive; also: % is scaled to controls: 0 for no effect and ±100 for the full control effect; nearly all actives have a fitted effect of over 55% in size)
Procedure, shortened: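 P450-Glo CYP2C9 system: proluciferin substrate with enzyme in mix containing 0.4% BSA, 10 min at room temperature, then NADPH regeneration solution added and incubated 1 h at 37C. Detection reagent stopped reaction; luminescence read after 20 min as RLU.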

[5] = Primary qHTS for inhibitors of nuclear receptor binding SET domain protein 2 (NSD2) in an isogenic RCH-ACV NSD2 p.E1099K mutant (9B) (AID 1645876); also: potency is read from the fitted curve at half-maximal effect; nearly all actives have a fitted effect of over 70% in size
[6] = Primary qHTS for inhibitors of nuclear receptor binding SET domain protein 2 (NSD2) in an RCH-ACV wild type WT cells (2C) (AID 1645877); also: potency is read from the fitted curve at half-maximal effect; nearly all actives have a fitted effect of over 70% in size
[7] = qHTS assay to identify inhibitors of the type 1 interferon - major histocompatibility complex class I in skeletal muscle: Counter screen cell viability and HiBit confirmation (AID 1347412); conditions: iHSKM muscle cells + IFN-b, HiBiT or CellTiter-Glo, 24 h; also: nearly all actives have a fitted effect of over 60% in size; also: potency is read from the fitted curve at half-maximal effect
Procedure, shortened: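 Human myoblast knock-in line, 4.0 ng/ml IFN-beta stimulation, 24 h compound treatment. Endpoints: HiBiT lytic luminescence (HLA-B level) and CellTiter Glo (ATP). Dosing 12 concentrations, 3-fold steps, 46 uM highest final.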

[8] = molecular target: Cytochrome P450 3A4 (Homo sapiens) (UniProt P08684); test: qHTS Assay for Inhibitors and Substrates of Cytochrome P450 3A4 (AID 884); also: potency is read from the fitted curve at half-maximal effect; nearly all actives have a fitted effect of over 50% in size
Sequence of Cytochrome P450 3A4 (Homo sapiens) (P08684 whole entry, looked up): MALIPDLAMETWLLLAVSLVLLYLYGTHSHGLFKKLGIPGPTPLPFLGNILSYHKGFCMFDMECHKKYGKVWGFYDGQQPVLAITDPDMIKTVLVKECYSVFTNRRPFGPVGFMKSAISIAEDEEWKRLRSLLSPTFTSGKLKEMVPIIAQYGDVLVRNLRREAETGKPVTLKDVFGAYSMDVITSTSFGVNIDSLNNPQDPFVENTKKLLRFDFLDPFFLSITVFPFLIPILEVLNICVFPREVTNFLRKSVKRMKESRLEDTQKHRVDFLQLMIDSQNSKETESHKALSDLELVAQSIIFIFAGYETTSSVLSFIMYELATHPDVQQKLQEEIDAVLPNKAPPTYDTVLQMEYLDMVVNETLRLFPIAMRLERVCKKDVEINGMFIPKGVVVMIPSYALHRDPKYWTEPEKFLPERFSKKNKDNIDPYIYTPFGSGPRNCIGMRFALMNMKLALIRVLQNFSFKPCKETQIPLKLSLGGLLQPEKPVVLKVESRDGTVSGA
Procedure, shortened: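 Luminescent readout of luciferin produced by CYP3A4 (20 nM) dealkylation of Luciferin-PPXE, 25 uM (its KM). NADPH-driven reaction ran 60 min at RT after 10 min compound preincubation; data scaled to 57 uM ketoconazole as 100% inhibition.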

[9] = molecular target: Cytochrome P450 3A4 (Homo sapiens) (UniProt P08684); test: qHTS Assay for Activators of Cytochrome P450 3A4 (AID 885); also: nearly all actives have a fitted effect of over 65% in size
Procedure, shortened: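 CYP3A4 activity: Luciferin-PPXE O-dealkylation, 25uM substrate, 200mM KPO4, RT throughout. Read-out is luciferase luminescence; higher values reflect activation.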

[10] = Confirmatory qHTS for small molecule stabilizers of the endoplasmic reticulum resident proteome: Secreted ER Calcium Modulated Protein (SERCaMP) assay (AID 1508628); also: nearly all actives have a fitted effect of over 40% in size; also: potency is read from the fitted curve at half-maximal effect
Procedure, shortened: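 GLuc-SERCaMP-expressing SH-SY5Y cells, pretreated 16 h with compound, are challenged with thapsigargin to empty ER calcium stores; after 4 h, coelenterazine is added directly to the medium and luminescence is imaged.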

[11] = molecular target: Cytochrome P450 1A2 (Homo sapiens) (UniProt P05177); test: p450-cyp1a2 (AID 410; calls by dose curve; also: potency is read from the fitted curve at half-maximal effect)
Sequence of Cytochrome P450 1A2 (Homo sapiens) (P05177 whole entry, looked up): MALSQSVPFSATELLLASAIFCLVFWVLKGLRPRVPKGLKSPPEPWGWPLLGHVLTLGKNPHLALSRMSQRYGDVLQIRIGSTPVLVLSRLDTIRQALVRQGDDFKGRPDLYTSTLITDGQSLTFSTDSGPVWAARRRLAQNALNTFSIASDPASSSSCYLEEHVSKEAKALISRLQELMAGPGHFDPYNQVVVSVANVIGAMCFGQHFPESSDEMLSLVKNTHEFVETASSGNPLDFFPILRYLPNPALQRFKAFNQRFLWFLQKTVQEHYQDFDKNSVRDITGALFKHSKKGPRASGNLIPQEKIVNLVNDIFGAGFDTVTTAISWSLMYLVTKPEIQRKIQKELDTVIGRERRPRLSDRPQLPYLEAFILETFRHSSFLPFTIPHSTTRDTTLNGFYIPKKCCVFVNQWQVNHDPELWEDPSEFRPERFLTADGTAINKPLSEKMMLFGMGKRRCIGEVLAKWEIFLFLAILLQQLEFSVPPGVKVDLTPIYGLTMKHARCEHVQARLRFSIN
Procedure, shortened: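 Read-out is luminescence from luciferin produced by CYP1A2 demethylation of Luciferin-ME (100uM, at Km). Detection reagent stopped the 60 min NADPH-dependent reaction; signals were normalized to 57 uM furafylline.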

[12] = molecular target: Glucocorticoid receptor (Homo sapiens) (UniProt P04150); test: GR-GFP Redistribution (AID 450;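 active = compounds whose dose series gives a full or clear partial fitted curve of increased nuclear translocation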; also: potency is read from the fitted curve at half-maximal effect); conditions: U2OS GR-GFP nuclear translocation, laser cytometry, 2 h
Sequence of Glucocorticoid receptor (Homo sapiens) (P04150 whole entry, looked up, the tested form may be a part): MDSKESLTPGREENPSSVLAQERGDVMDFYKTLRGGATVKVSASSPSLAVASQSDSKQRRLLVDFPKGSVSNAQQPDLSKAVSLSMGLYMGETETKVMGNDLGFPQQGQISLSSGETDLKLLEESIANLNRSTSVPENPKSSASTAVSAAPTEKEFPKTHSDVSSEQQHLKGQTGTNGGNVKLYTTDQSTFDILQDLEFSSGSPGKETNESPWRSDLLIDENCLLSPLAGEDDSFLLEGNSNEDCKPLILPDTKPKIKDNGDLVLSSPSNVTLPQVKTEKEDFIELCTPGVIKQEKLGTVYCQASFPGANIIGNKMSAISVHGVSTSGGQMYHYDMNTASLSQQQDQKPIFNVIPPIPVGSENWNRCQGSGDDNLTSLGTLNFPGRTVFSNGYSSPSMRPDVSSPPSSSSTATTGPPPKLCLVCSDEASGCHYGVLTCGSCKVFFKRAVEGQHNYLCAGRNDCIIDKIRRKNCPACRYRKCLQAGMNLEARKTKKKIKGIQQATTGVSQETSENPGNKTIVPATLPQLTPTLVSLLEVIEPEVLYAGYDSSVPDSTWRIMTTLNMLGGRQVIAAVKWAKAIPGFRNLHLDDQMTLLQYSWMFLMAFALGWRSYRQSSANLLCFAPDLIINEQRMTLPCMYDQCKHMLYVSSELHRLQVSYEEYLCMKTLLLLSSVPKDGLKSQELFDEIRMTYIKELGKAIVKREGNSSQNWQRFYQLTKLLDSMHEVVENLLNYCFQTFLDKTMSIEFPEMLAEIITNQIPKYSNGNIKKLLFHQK

[13] = molecular target: Glucocorticoid receptor (Homo sapiens) (UniProt P04150); test: GR-EFC Redistribution (AID 451; calls by dose curve; also: potency is read from the fitted curve at half-maximal effect); conditions: CHO-K1 GR-EFC translocation, beta-gal luminescence, 2 h
Procedure, shortened: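 CHO-K1 cells stably expressing nuclear-localized β-gal enzyme acceptor and GR fused C-terminally to the enzyme donor fragment; ligand-driven nuclear translocation restores β-gal by complementation. Compounds titrated up to 46 uM final, 2 h at 37 °C; luminescence read.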

[14] = molecular target: Mitogen-activated protein kinase 10 (Mus musculus) (UniProt Q61831); test: JNK3 AlphaScreen Assay (AID 530; active = well fitted curve in either direction with a large enough effect, not every such curve was filed as active;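 also: kinase came from lysate of stimulated human HepG2 cells; signal reports phosphorylation of biotinylated GST-cJun 1-79 at Ser73 with 10 µM ATP; % is scaled to controls: 0 for no effect and ±100 for the full control effect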)
Procedure, shortened: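 Biotinylated GST-cJun(1-79) served as substrate for JNK3 in HepG2 lysates stimulated with IL-1beta and TNF-alpha. ATP was 10 uM final, pH 7.6. Ser73 phosphorylation was quantified by AlphaScreen (680 nm excitation).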

[15] = molecular target: Cytochrome P450 2D6 (Homo sapiens) (UniProt P10635); test: qHTS Assay for Inhibitors and Substrates of Cytochrome P450 2D6 (AID 891); also: potency is read from the fitted curve at half-maximal effect; nearly all actives have a fitted effect of over 60% in size
Procedure, shortened: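 Luminescent read-out of luciferin formed by 5 nM human CYP2D6 demethylating 30 uM Luciferin-ME EGE (Km level) over 60 min at room temperature after NADPH regeneration addition. Data normalized to full inhibition by 1.43 uM quinidine.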

[16] = molecular target: DNA dC->dU-editing enzyme APOBEC-3G (Homo sapiens) (UniProt Q9HC16); test: qHTS for inhibitors of Vif-A3G interactions: Validation (AID 588379); also: 0% is about no effect
Sequence of DNA dC->dU-editing enzyme APOBEC-3G (Homo sapiens) (Q9HC16 whole entry, looked up): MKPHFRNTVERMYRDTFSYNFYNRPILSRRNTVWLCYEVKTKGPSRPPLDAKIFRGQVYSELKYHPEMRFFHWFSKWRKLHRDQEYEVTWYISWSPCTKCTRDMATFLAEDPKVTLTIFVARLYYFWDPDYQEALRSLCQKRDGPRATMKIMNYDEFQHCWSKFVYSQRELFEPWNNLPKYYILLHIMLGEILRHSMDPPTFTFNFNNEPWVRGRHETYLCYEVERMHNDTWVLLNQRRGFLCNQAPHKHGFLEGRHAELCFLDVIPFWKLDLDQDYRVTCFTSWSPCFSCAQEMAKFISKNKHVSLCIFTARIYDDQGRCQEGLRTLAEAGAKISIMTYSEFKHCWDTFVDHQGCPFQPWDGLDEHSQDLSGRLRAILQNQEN
Procedure, shortened: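 Yellow fluorescence (Ex 488, Em 500-530) of Vif-coexpressing HeLa A3G-eYFP cells, scanned by Acumen cytometer, reports blocked A3G degradation. Cells plated at 700/well overnight at 37 deg C before compound addition, then a further overnight compound incubation at 37 deg C.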

[17] = Counterscreen qHTS for small molecule stabilizers of the endoplasmic reticulum resident proteome: GLuc-NoTag assay (AID 1508627);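 also: 0% = thapsigargin alone and -100% = DMSO vehicle control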
Procedure, shortened: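 Secreted GLuc lacking the SERCaMP modification is measured in SH-SY5Y cells exposed to compound for 19 h and then to thapsigargin (100 nM, 4 h) to deplete ER calcium; hits retested at 11 concentrations, up to 76.6 uM.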

[18] = molecular target: Lysosomal acid glucosylceramidase (Homo sapiens) (UniProt P04062); test: Glucocerebrosidase-p2 (AID 348; in the data active = potency below about 10 µM; also: potency is read from the fitted curve at half-maximal effect); conditions: purified GBA, blue fluorogenic substrate, 40 min
Procedure, shortened: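 Normal human glucocerebrosidase (0.2 nM) with blue fluorogenic substrate (80 uM final) in citrate/phosphate pH 5.9 with 10mM sodium taurocholate, 0.01% tween-20; 40 min RT, NaOH/glycine stop; fluorescence Ex 365/Em 440; AC50 from a titration from 0.6 nM upwards.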

[19] = AP1 Signaling Pathway (AID 357; active = well fitted curve in either direction with a large enough effect, not every such curve was filed as active;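 also: ME-180 reporter cells stimulated with EGF at its EC50 level; % is scaled to controls: 0 for no effect and ±100 for the full control effect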); conditions: ME-180 AP-1-bla reporter, EGF-induced, beta-lactamase ratio, 5 h
Procedure, shortened: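 First, ME-180 AP-1-bla cells were cultured overnight at 37 °C in low-serum Opti-MEM. Next, titrated compounds with EC50 EGF were incubated 5 hours. Finally, CCF4 was added for 2.5 hours and the 460/530 nm ratio recorded.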

[20] = NFAT Signaling Pathway (AID 444; active = well fitted curve in either direction with a large enough effect, not every such curve was filed as active;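 also: carbachol stimulus at about its EC50 of 1 µM final; % is scaled to controls: 0 for no effect and ±100 for the full control effect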); conditions: Jurkat NFAT-bla M1, carbachol, beta-lactamase ratio, 5 h
Procedure, shortened: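 Jurkat cells carrying an NFAT-driven β-lactamase reporter and co-transfected muscarinic M1 receptor were treated with compound plus carbachol (1 uM final, an EC50 level) for 5 h at 37 °C. CCF4 loading followed for 1 h at RT; 460/530 nm ratio gave %activity.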

[21] = Stat Signaling Pathway (AID 446; active = well fitted curve in either direction with a large enough effect, not every such curve was filed as active); conditions: ME-180 (cervical carcinoma) SIE beta-lactamase reporter, IL-6 stimulated, 5 h
Procedure, shortened: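 Compound effects on IL-6-induced STAT reporter activity were measured in ME-180 cells. After overnight culture, cells were co-treated with 40 pM IL-6 for 5 hrs before beta-lactamase substrate loading at room temperature.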

[22] = molecular target: Guanine nucleotide-binding protein G(i) subunit alpha-1 (Homo sapiens) (UniProt P63096); test: qHTS Assay for Inhibitors of RGS12 GoLoco Motif Activity (Green Fluorophore) (AID 879);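 also: 0% = labeled peptide with Gαi1 and full inhibition = labeled peptide alone without protein; negative values mean loss of peptide binding seen as reduced polarization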
Sequence of Guanine nucleotide-binding protein G(i) subunit alpha-1 (Homo sapiens) (P63096 whole entry, looked up): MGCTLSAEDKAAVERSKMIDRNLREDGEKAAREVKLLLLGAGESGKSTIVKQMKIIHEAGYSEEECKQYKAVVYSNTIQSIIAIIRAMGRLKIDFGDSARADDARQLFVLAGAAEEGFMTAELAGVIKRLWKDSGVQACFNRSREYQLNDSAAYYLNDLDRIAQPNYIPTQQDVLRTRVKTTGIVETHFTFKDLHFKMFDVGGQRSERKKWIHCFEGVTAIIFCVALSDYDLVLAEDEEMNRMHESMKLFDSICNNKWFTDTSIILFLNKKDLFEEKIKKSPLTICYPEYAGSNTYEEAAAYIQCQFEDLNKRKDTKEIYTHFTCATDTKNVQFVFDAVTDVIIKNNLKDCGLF
Procedure, shortened: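 A drop in FITC polarization marked displacement of the FITC-tagged RGS12 GoLoco peptide (10 nM) from Gαi1 (50 nM). Compounds were incubated 10 min at room temperature in Tris pH 7.5 buffer containing 150 mM NaCl, 0.1 mM GDP and 0.05% NP40; unlabeled peptide titration served as control.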

[23] = qHTS Assay for Identification of Small Molecule Agonists for Thrombopoietin (TPO) Signaling Pathway (AID 917); also: % is scaled to controls: 0 for no effect and ±100 for the full control effect
Procedure, shortened: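 Human TPO receptor–transfected Ba/F3 cells (murine, IL-3-dependent) in IL-3-deficient medium; compounds plus TPO at EC50, 26 pM final; 24 hrs, 37 C; GpIIb-luciferase luminescence after 10 min RT detection.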

[24] = molecular target: Pyruvate kinase (Leishmania mexicana) (UniProt Q27686); test: qHTS Validation Assay for Inhibitors of Leishmania Mexicana Pyruvate Kinase (AID 945);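 also: 0% = DMSO only neutral control wells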
Sequence of Pyruvate kinase (Leishmania mexicana) (Q27686 2-499 E452W): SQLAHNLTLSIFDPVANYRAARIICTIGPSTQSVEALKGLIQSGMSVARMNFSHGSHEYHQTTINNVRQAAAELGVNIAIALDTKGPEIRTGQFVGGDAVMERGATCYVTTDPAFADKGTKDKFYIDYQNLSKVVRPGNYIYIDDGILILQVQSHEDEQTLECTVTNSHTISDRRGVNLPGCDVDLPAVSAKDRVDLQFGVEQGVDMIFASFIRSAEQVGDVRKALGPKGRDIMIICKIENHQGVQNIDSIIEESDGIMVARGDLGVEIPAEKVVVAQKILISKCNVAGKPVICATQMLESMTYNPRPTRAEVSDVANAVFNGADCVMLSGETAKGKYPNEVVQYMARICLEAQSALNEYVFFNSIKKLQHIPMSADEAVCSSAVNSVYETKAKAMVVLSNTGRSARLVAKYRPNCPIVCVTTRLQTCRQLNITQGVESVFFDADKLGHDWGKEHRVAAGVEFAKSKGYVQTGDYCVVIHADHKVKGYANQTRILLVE
Procedure, shortened: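 Substrate mix (0.5 mM PEP, 0.1 mM ADP, 7 mM MgCl2, 50 mM KCl, pH 7.2 imidazole) received compound by pin tool, then 0.2 nM LmPYK E451W. After 1 h at room temperature, PKLight was added and luminescence measured.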

[25] = molecular target: Pyruvate kinase PKM (Homo sapiens) (UniProt P14618); test: qHTS Assay for Activators of Human Muscle Pyruvate Kinase (AID 954; active = well fitted curve in the direction sought with a large enough effect, not every such curve was filed as active;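 also: 0% = uninhibited enzyme and -100% = no enzyme or full thiadiazolimine inhibition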)
Sequence of Pyruvate kinase PKM (Homo sapiens) (P14618 whole entry, looked up): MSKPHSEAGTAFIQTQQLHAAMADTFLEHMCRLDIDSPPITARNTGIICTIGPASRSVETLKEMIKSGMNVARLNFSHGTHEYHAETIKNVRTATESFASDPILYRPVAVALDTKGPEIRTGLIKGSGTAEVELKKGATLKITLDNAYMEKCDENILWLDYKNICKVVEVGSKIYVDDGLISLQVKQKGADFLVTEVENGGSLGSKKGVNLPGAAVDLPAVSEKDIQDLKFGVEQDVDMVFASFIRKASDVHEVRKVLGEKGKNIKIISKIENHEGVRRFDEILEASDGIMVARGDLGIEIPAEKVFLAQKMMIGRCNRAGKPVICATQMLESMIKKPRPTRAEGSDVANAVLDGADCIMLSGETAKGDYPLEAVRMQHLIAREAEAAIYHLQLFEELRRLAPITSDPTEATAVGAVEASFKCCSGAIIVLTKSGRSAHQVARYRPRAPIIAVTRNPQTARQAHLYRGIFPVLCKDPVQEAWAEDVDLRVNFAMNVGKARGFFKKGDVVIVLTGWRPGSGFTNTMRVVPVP
Procedure, shortened: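 A coupled luminescent readout tracked ATP made from ADP by purified PKM2. Final conditions included 0.1 nM enzyme, PEP and ADP at 0.5 and 0.1 mM, pH 7.2 imidazole buffer with BSA, and a one-hour room-temperature reaction.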

[26] = molecular target: Alpha-galactosidase A (Homo sapiens) (UniProt P06280); test: Counterscreen for Glucocerebrosidase Inhibitors: qHTS Assay for Human alpha-Galactosidase at pH 4.5 (AID 992); also: 0% is about no effect
Procedure, shortened: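 Citrate buffer pH 4.5, Tween-20 0.005%. Enzyme 2 nM, substrate 80 uM, 20 min RT. Stop pH 10. Fluorescence Ex 365/Em 440. AC50 by Hill fit.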

[27] = molecular target: alpha-glucosidase (Oryza sativa, rice) (UniProt Q653V4); test: Counterscreen for Glucocerebrosidase Inhibitors: qHTS Assay for Rice alpha-Glucosidase at pH 5.0 (AID 997);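 also: 0% = full activity with enzyme and -100% = basal without enzyme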
Procedure, shortened: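 Endpoint fluorogenic assay at pH 5.0: compounds (0.7 nM to 77 uM) titrated against 4 nM rice enzyme and 400 uM 4-MU-alpha-glucoside for 20 min at room temperature; NaOH/glycine stop, read ex 365/em 440 nm, Hill-fitted AC50.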

[28] = qHTS Assay for Lipid Storage Modulators (AID 1519; calls by dose curve); conditions: Drosophila S3 cells, BODIPY lipid droplet/cell ratio, laser cytometry, cells loaded with oleic acid
Procedure, shortened: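 Cells seeded at 5,000 per well were treated with compounds over a concentration series and loaded with oleic acid (400 uM, as added). Lipid droplet fluorescence (488 nm excitation, 500-530 nm channel) was read by laser-scanning cytometry and normalized to 20 uM Triacsin C.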

[29] = molecular target: Ubiquitin carboxyl-terminal hydrolase 1 (Homo sapiens) (UniProt O94782); test: Inhibitors of USP1/UAF1: Pilot qHTS (AID 504865);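 also: rhodamine fluorescence freed from ubiquitin-rhodamine substrate followed over time; top concentration of the series differs between compounds; % is scaled to controls: 0 for no effect and ±100 for the full control effect; nearly all actives have a fitted effect of over 35% in size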
Sequence of Ubiquitin carboxyl-terminal hydrolase 1 (Homo sapiens) (O94782 whole entry, looked up): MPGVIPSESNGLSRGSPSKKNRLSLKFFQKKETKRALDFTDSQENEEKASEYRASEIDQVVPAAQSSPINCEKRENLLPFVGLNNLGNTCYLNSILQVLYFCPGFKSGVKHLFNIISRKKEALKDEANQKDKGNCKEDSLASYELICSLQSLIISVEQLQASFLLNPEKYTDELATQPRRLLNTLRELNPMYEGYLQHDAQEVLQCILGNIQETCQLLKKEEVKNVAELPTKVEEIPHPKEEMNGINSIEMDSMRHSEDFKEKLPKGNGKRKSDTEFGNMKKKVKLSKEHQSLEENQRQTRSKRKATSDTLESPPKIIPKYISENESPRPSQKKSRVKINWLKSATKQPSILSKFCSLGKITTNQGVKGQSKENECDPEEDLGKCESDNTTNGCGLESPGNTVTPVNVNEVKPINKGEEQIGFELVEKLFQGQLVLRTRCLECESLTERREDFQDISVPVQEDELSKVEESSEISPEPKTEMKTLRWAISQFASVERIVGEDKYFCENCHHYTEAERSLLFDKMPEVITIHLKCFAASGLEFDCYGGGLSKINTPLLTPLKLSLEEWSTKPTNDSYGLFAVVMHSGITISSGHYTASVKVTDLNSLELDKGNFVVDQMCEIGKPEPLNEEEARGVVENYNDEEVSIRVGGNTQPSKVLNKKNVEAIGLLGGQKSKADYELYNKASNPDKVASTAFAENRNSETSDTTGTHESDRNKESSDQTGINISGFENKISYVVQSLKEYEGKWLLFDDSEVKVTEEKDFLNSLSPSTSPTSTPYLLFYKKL
Procedure, shortened: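 Enzyme-free wells gave the negative control, while test wells held 1nM USP1/UAF1 preincubated with compound for 15 min at room temperature. Ub-Rho at 150nM final started the reaction, and fluorescence at 480/540 nm was recorded kinetically.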

C=C1C(=O)O[C@@H]2[C@H]3O[C@]3(C)CC/C=C(\C)CC[C@@H]12
inactive: Potency [1] | Potency [2] | Potency [3] | Potency [4] | activity change, negative = inhibition ([7]; Viability, at 45.9 µM (top of the series)) 0.032%
active: Potency [5] 3.72 µM | Potency [6] 2.09 µM | Potency ([7]; HiBiT) 7.01 µM

COc1cccc(CCc2ccccc2OCC[C@@H]2C[C@@H](O)CN2C)c1
inactive: Potency [9] | Potency [1] | Potency [10]
active: Potency [8] 3.16 µM

O=C1C(Nc2ccccc2)=CC(=O)c2ncccc21
inactive: Potency [1] | Potency [2]

COc1ccc(Cl)cc1N=Nc1ncc[nH]1
active: Potency [11] 0.631 µM | Potency [15] 2.51 µM | Potency [10] 35.5 µM
inactive: Potency [12] > 46 µM | Potency [13] > 46 µM | Potency [14] | Potency [9] | Potency [16] | Potency [1] | Potency [17]

CN(C)C/C=C(\c1ccc(Br)cc1)c1cccnc1
-11.6%: max response ([28]; measured here: lipid channel max response)
inactive: Potency [18] > 11.4 µM | activity change, negative = inhibition ([19]; at 7.69 µM (top of the series)) 5.82% | activity change, negative = inhibition ([19]; at 17.2 µM (top of the series)) 4.78% | activity change, negative = inhibition ([19]; at 38 µM (top of the series)) 14.9% | activity change, negative = inhibition ([20]; at 7.69 µM (top of the series)) -7.27% | activity change, negative = inhibition ([20]; at 17.2 µM (top of the series)) -12.7% | activity, negative = inhibition ([21]; at 7.69 µM (top of the series)) 3.29% | activity, negative = inhibition ([21]; at 17.2 µM (top of the series)) 7.82% | activity, negative = inhibition ([21]; at 38 µM (top of the series)) -15.8% | Potency [13] > 46 µM and > 20.6 µM and > 9.22 µM | Potency [14] | outcome [22] | Potency [23] | Potency [24] | outcome [25] | outcome [26] | outcome [27] | activity change, negative = inhibition ([28]; at 25.7 µM (top of the series)) -2.94% | Potency [29] | Potency [16] | Potency [1]
-7.55%: max response ([28]; measured here: cell count channel max response)
active: Potency [10] 44.7 µM
